These results are taken from ChEMBL document CHEMBL1961873, “Compounds: GSK PKIS; Assays: Nanosyn kinase panel” (2012).

Experiment [1] deals with Protein kinase C gamma type (Homo sapiens) (UniProt P05129). Conditions: at 1 µM.
The target of experiment [2] is T1, Protein kinase C iota type (Homo sapiens) (UniProt P41743).
T1 sequence (whole entry): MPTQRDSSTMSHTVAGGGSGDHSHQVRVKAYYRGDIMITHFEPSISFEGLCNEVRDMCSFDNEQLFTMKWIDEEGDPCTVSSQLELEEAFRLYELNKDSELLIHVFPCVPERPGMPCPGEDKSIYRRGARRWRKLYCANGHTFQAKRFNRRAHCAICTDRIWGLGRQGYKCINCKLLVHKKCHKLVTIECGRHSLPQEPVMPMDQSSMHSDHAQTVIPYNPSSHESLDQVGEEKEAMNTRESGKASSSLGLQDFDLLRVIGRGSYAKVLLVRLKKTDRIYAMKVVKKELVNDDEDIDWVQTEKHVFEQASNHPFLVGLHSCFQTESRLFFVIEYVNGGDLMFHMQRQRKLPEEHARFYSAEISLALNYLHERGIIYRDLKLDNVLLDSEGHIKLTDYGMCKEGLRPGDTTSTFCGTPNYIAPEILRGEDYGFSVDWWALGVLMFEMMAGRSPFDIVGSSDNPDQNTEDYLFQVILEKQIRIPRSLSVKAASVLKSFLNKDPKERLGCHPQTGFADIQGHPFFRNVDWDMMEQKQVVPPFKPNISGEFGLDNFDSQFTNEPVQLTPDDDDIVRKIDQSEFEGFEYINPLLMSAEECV
The note with it: at 0.1 µM.

The target of experiment [3] is T1, Protein kinase C iota type (Homo sapiens). Conditions: at 1 µM.
Experiment [4] deals with Protein kinase C theta type (Homo sapiens) (UniProt Q04759). Conditions: at 0.1 µM.
The target is the same in experiment [5]. The note with it: at 1 µM.
In experiment [6] the target is Protein kinase C beta type (Homo sapiens) (UniProt P05771). Conditions: at 0.1 µM.
The target is the same in experiment [7]. The note with it: at 1 µM.
Experiment [8] has as its target T2, Serine/threonine-protein kinase D1 (Homo sapiens) (UniProt Q15139).
T2 sequence (whole entry): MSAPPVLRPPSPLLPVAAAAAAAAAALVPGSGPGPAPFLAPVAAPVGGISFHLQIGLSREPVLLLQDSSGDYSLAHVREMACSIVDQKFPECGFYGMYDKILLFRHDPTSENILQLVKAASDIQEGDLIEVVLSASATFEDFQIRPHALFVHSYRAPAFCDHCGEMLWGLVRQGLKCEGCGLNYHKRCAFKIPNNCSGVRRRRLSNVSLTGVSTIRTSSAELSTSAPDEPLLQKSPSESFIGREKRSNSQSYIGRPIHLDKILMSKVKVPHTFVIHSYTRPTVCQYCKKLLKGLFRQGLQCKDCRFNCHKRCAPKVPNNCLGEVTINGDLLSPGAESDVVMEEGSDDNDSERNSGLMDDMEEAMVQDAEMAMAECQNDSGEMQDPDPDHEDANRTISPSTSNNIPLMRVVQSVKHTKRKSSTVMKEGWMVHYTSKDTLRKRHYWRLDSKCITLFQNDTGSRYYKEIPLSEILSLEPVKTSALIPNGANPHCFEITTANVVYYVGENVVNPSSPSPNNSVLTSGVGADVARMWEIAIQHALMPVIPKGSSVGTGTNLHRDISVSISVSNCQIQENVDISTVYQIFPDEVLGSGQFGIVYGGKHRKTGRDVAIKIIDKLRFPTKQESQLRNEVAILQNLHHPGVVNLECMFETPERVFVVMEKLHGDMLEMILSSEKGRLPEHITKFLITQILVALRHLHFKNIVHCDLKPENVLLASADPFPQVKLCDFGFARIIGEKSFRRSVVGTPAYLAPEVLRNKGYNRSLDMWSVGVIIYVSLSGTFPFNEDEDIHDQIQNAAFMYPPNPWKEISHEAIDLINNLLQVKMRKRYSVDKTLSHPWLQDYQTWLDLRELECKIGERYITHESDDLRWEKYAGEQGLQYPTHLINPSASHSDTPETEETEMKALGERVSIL
Conditions: at 0.1 µM.

Experiment [9] addresses T2, Serine/threonine-protein kinase D1 (Homo sapiens). The note with it: at 1 µM.
Experiment [10] addresses T3, Serine/threonine-protein kinase D2 (Homo sapiens) (UniProt Q9BZL6).
T3 sequence (whole entry): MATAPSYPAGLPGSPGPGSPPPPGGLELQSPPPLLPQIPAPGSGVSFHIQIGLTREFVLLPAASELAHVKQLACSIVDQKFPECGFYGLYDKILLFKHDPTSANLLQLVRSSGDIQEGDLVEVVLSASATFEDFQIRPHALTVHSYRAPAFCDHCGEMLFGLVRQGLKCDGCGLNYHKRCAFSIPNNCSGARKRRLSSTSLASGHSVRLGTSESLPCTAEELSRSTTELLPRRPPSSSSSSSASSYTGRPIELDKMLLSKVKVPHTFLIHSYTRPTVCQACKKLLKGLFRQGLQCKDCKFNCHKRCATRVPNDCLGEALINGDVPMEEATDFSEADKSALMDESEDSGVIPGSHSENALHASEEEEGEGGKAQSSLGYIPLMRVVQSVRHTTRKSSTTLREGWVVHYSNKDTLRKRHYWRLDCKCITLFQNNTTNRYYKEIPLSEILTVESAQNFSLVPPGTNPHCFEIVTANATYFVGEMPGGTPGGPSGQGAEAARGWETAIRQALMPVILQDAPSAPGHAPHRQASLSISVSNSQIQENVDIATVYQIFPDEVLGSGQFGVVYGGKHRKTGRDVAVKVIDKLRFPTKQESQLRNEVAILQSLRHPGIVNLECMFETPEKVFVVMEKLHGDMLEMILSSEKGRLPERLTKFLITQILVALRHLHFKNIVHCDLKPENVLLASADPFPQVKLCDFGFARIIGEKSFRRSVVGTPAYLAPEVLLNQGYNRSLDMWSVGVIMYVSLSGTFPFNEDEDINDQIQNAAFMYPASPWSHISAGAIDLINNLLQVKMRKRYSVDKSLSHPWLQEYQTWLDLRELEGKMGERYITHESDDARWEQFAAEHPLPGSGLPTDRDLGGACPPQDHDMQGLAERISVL
Conditions: at 0.1 µM.

A word on the inhibition: it is the change of the read-out against control, counted positive when it falls.

Protein kinase C theta type (Homo sapiens), sequence (Q04759 whole entry, looked up): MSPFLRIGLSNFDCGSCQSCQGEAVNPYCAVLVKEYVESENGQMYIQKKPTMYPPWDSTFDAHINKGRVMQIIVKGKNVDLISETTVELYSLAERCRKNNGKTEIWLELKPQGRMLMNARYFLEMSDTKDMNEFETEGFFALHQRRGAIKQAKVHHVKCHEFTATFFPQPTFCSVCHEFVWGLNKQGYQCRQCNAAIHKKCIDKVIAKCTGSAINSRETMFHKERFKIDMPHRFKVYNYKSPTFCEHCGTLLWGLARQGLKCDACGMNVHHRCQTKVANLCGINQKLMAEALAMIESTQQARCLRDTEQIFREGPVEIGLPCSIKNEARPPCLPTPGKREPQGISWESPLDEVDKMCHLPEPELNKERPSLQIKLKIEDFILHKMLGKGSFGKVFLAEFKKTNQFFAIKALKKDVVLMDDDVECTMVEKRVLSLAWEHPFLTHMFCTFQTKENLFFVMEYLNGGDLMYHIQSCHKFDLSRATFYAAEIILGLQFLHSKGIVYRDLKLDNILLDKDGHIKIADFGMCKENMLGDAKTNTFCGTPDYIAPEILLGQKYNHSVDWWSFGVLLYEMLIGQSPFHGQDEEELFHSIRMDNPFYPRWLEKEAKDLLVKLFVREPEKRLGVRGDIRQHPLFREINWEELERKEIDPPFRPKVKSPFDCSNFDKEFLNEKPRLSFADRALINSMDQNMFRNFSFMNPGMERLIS
Protein kinase C beta type (Homo sapiens), sequence (P05771 2-671 limits assumed): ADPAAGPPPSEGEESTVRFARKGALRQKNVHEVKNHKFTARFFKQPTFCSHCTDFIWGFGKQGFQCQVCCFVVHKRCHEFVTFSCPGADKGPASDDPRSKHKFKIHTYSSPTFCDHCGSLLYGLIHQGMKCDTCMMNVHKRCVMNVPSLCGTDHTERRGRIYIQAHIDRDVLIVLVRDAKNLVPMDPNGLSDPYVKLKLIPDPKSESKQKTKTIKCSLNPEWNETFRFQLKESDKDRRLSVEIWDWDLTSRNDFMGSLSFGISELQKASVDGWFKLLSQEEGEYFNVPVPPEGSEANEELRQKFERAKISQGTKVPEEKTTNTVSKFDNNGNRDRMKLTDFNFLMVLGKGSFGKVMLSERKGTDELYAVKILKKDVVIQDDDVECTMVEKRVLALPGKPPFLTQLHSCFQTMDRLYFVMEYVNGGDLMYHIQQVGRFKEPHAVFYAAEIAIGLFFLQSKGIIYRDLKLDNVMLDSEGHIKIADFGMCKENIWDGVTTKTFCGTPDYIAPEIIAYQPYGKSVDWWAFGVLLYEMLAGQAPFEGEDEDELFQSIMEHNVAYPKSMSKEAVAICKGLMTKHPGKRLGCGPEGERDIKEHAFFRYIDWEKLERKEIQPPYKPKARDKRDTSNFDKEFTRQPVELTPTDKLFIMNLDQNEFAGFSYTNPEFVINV

In the case of `Cc1ccc(NC(=O)CC2CC2)cc1-c1ccc(C(=O)NCC2CC2)cc1`, the inhibition in [1] is 6.55%; in experiment [2] it was 0.93%; in experiment [3] it was -0.03%; in experiment [4] it was 2.09%; in experiment [5], 2.23%; in experiment [6], 1%. Moreover, the inhibition was determined as 2.35% in experiment [7], 2.3% in [8], 3.9% in [9] and 2.89% in experiment [10].
Consider `CCn1c(-c2nonc2N)nc2c(C#CC(C)(C)O)nc(OCCNC)cc21`, for which the inhibition in experiment [1] was 8.19%; in experiment [2] it was 0.89%; in [3], 1.21%; in experiment [4], 15.7%; in experiment [5], 61.1%; in experiment [6] it was 1.53%. Further, the inhibition in experiment [7] was 10.8%; in experiment [8] it was 4.31%; in experiment [9], 12.9%; in experiment [10], 4.9%.
As for `O=S(=O)(CCOCc1ccc(-c2ccc3ncnc(Nc4ccc(OCc5cccc(F)c5)c(Cl)c4)c3c2)o1)c1ccccc1`, the inhibition in [1] was 1.98%; in [2] it was 0.8%; in experiment [3], 0.31%; in experiment [4], 0.62%; in [5], 0.48%; in [6], 0.96%. The inhibition in experiment [7] is 1.53%; in experiment [8] it was 1.15%; in [9] it was 2.02%; in experiment [10], 1.72%.
Consider `CN(C)C(=O)O[C@H]1CN[C@H](C#Cc2cc3ncnc(Nc4ccc(OCc5cccc(F)c5)c(Cl)c4)c3s2)C1`, for which the inhibition in [1] amounted to 0.1%; in experiment [2], 0.58%; in experiment [3], 1.07%; in experiment [4], 1.43%; in experiment [5], 0.06%; in experiment [6], 1.29%. Besides, the inhibition in experiment [7] stood at 1.12%; in [8], 2.38%; in experiment [9], 2.68%; in [10], 2.3%.
As to `COc1cc2ncnc(Nc3ccc4c(cnn4Cc4ccccc4)c3)c2cc1OC`, the inhibition in [1] was 2.04%; in [2] it was 0.72%; in [3] it was 0.48%; in [4] it was 0.78%; in experiment [5] it was 0.99%; in experiment [6], 0.94%. Also, the inhibition turned out to be 0.88% in experiment [7], 2.89% in experiment [8], 5.2% in experiment [9] and 2.96% in [10].
With `FC(F)(F)c1ccc(-c2nn3ncccc3c2-c2ccnc(Nc3ccc4c(c3)OCCO4)n2)cc1`, the inhibition in experiment [1] amounted to 5.47%; in experiment [2], 6.58%; in experiment [3] it was 3.53%; in experiment [4], 2.52%; in experiment [5], 5.32%; in experiment [6], 5.29%. The inhibition in experiment [7] is 6.33%; in experiment [8] it was 2.27%; in experiment [9] it was -1.71%; in [10] it was 0.7%.
As for `N#Cc1cccc(Nc2nccc(-c3cnn4ncccc34)n2)c1`, the inhibition in experiment [1] is 31.2%; in experiment [2], 0.78%; in experiment [3] it was 1.84%; in experiment [4], 3.95%; in [5], 14.2%; in [6] it was 6.33%. Also, the inhibition in [7] is 30.2%; in experiment [8], 7.68%; in experiment [9], 49.5%; in experiment [10] it was 7.36%.
For `Nc1nccc(C#Cc2cncnc2Nc2ccc(OCc3cccc(F)c3)c(Cl)c2)n1`, the inhibition in [1] was determined as 4.21%; in experiment [2] it was 1.86%; in experiment [3], 3.2%; in [4], 2.44%; in experiment [5], 1.22%; in experiment [6], 0.73%. Moreover, the inhibition was 1.49% in experiment [7], 3.68% in experiment [8], 6.75% in experiment [9] and 4.56% in experiment [10].
On to `CN(C)c1cc2c(Nc3ccc4c(cnn4Cc4ccccc4)c3)ncnc2cn1`, for which the inhibition was -1.38% in experiment [1]; 0.79% in experiment [2]; 1.74% in [3]; 0.5% in experiment [4]; 0.28% in experiment [5]; 0.51% in [6]. Besides, the inhibition in experiment [7] stood at 0.93%; in [8] it was 2.68%; in experiment [9], 5.12%; in experiment [10] it was 3.3%.
As for `Cc1ccc(C(=O)NC2CC2)cc1-c1ccc2[nH]ncc2c1`, the inhibition in experiment [1] was 0.02%; in [2], -1.83%; in [3], -1.13%; in [4] it was -1.64%; in experiment [5] it was 0.05%; in experiment [6], -0.94%. Also, the inhibition in experiment [7] is -0.69%; in experiment [8], -4.08%; in experiment [9] it was -2.68%; in experiment [10] it was -2.91%.
